# Experimental data from PubChem BioAssay (NCI).
# This is part of a sample that, as a whole, favours compounds with a hit. Of some 83,000 tested, about 20% had one in any assay.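 Compound tested at a single concentration for 48 hours in 96-well plates; a percent growth value below 10 was scored as active.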 A number with no mark means an inactive call. Calls of active or inactive are those of the source.
# Assays:
# Test in all cases: NCI-60 one-dose screen, 48 h (100 = growth as untreated, 0 = no growth, -100 = all killed)
# Details in all cases: 10 µM unless noted
# [1] = system: SK-MEL-2 melanoma
# [2] = system: EKVX NSCLC
# [3] = system: SN12C renal
# [4] = system: UO-31 renal
# [5] = system: TK-10 renal
# [6] = system: ACHN renal
# [7] = system: CAKI-1 renal
# [8] = system: A498 renal
# [9] = system: CCRF-CEM leukemia
# [10] = system: MOLT-4 leukemia
SMILES,growth [1],growth [2],growth [3],growth [4],growth [5],growth [6],growth [7],growth [8],growth [9],growth [10]
COc1ccc2[nH]c(O)c(N=Nc3nc(-c4ccc(C#N)cc4)cs3)c2c1,95.8%,63.9%,20.3%,18.3%,55.3%,22.2%,35.4%,13.2%,86.4%,84.2%
O=C(N/N=C/c1ccc(Cl)o1)c1[nH]c2ccc(Br)cc2c1-c1ccccc1,12.3%,12%,-60.9% (active),-34.5% (active),-11.7% (active),-46% (active),-0.252% (active),-25.6% (active),-2.11% (active),3.03% (active)
CCN(C(=O)CN1C(=O)/C(=C/c2ccco2)SC1=S)C1CCS(=O)(=O)C1 (stereo not given),99.2%,98%,106%,83.6%,121%,114%,91.4%,105%,105%,103%
CCOc1ccccc1NC(=O)N/C(N)=N/c1nc2ccccc2s1,38.7%,42.9%,8.49% (active),44.6%,63%,18.5%,17.8%,90.9%,0.25% (active),7.53% (active)
O=C1Nc2cc(-c3ccc(NS(=O)(=O)c4ccc([N+](=O)[O-])cc4)cc3)ccc2/C1=C/c1ccc[nH]1,13.9%,3.18% (active),-17.7% (active),34.9%,-2.87% (active),-62.5% (active),-17.4% (active),-33.6% (active),27.5%,15.8%
CC(C)(C)OC(=O)N1CCC2(CC1)Oc1ccccc1[C@H]1CC(c3ccc(Br)cc3)=NN12,71.9%,56.6%,71.2%,43%,131%,60%,41.1%,98.7%,58.2%,47%
COc1cc(CNC(=O)C[C@H](C)CCC=C(C)C)ccc1OCc1cn(-c2ccc(Cl)c(Cl)c2)nn1,93.7%,77.2%,38.2%,60.8%,90.7%,71.5%,64%,79.9%,84.5%,68.7%
CC(C)CN1C(=O)/C(=C\C(=O)c2cc3ccccc3oc2=O)c2ccccc21,101%,94.7%,89.9%,52.1%,98.2%,30.6%,81.2%,149%,37.2%,40%
Cc1ccc(Cl)cc1NC(=O)Nc1nc2ccc([N+](=O)[O-])cc2s1,-47.1% (active),-0.784% (active),-25.7% (active),-16.3% (active),2.13% (active),-19.8% (active),-26% (active),-21.7% (active),3.14% (active),6.23% (active)
O=C1/C(=C/c2cccc3c2OCO3)Cc2c(F)cc(Br)cc21,111%,94.4%,111%,90%,115%,108%,94.6%,152%,103%,106%
Nc1nc2cc(-c3ccc4ncnc(NCc5ccccc5)c4c3)ccc2o1,42.2%,0.598% (active),-33.7% (active),-73.4% (active),-28.5% (active),-62.4% (active),-24.9% (active),41.6%,29.6%,-20.1% (active)
C#CCCCNCCNc1ccnc2cc(Cl)ccc12,98.1%,70.3%,74.2%,60.8%,82.9%,87.7%,44.5%,108%,77.6%,65.1%
Cc1ccc(C(=O)Nc2cc(-n3ccnc3C)cc(C(F)(F)F)c2)cc1C#Cc1cnc2cccnn12,-64.1% (active),3.81% (active),-8.57% (active),0.162% (active),11.6%,-6.55% (active),-41.4% (active),-18.4% (active),5.01% (active),4.23% (active)
COc1ccc(-c2cc(-c3ccccc3)c(C#N)c(=O)[nH]2)cc1S(N)(=O)=O,104%,95.9%,124%,89.8%,96.8%,103%,96.4%,91.2%,113%,136%
CCOc1ccc2[nH]c(=O)c(C(c3nnnn3CC3CCCO3)N3CCN(Cc4ccccc4)CC3)cc2c1 (stereo not given),102%,86.9%,88.2%,99.9%,114%,61.2%,76.3%,76%,93.7%,101%
CN1C(=O)C2(C(C#N)=C(c3ccc(Cl)cc3)Nc3c2c(-c2ccccc2)nn3-c2ccccc2)c2ccccc21 (stereo not given),89.8%,80.7%,86.3%,71.7%,103%,89.5%,71%,144%,75.6%,64.4%
CN1CCN(c2ccc3c4c(cccc24)C(=O)N(c2cccc(-c4nn(-c5ccccc5)cc4-c4nc5ccccc5s4)c2)C3=O)CC1,120%,107%,94.8%,68.5%,119%,101%,97%,128%,60.3%,47.5%
COc1cc(/C=N/NC(=O)c2ccc(OCc3nc4ccc(C)cc4[nH]3)cc2)cc(OC)c1OC,68.1%,72.4%,56.4%,66.2%,83.2%,69.6%,50.5%,116%,7.65% (active),4.5% (active)
NNc1ncnc2sc3c(c12)CCN(Cc1ccccc1)C3,82%,36%,57%,51.7%,93.5%,57.4%,56.4%,93.7%,15.8%,19.7%
CNc1nc2ccccc2n2c(-c3ccc(O)c(O)c3)cnc12,3.66% (active),16.3%,4.03% (active),1.12% (active),62.8%,6.64% (active),3.52% (active),92.4%,14.9%,11%
CC(Nc1ncnc2ccc(-c3ccc4oc(N)nc4c3)cc12)c1ccccc1 (stereo not given),34.6%,5.01% (active),-17.7% (active),-76.4% (active),-41.4% (active),-64.2% (active),-40.6% (active),49.8%,2.38% (active),-39.9% (active)
COc1ccc2[nH]c(=O)c(CSc3ccccc3Nc3nccc(-c4ccc(C(F)(F)F)cc4)n3)cc2c1,41.9%,54.3%,-30.8% (active),26.9%,97.1%,-29.4% (active),-6.85% (active),39.9%,7.12% (active),-8.19% (active)
COC(=O)c1cc(C(=O)C(C)(C)C)n2c3ccccc3c3ccccc3c12,93.3%,101%,95.5%,84.7%,121%,89.7%,60.7%,156%,75.8%,67.1%
COc1ccc2[nH]c(O)c(N=Nc3nc(-c4ccc(Br)cc4)cs3)c2c1,21.1%,6.08% (active),-46.4% (active),0.841% (active),33.4%,-64.2% (active),2.6% (active),-78% (active),14.7%,-17.7% (active)
CN1C(=O)/C(=C\C(=O)c2cc3ccccc3oc2=O)c2ccccc21,65.1%,63.6%,66.3%,53.6%,98%,25.3%,65.2%,160%,43.4%,50.4%
CC(=O)C[n+]1cccc2c3ccccc3ccc21,106%,56.6%,80.1%,83%,101%,92.1%,94.1%,110%,65.5%,53.9%
COc1ccc(N=Nc2c(N)nn3c(-c4cc5cc(Br)ccc5oc4=O)ccnc23)cc1,29.6%,34.8%,17.6%,8.11% (active),62%,-21.2% (active),12%,36.1%,96.2%,85.6%
